Our source for the Inhibition values is ChEMBL document CHEMBL1157539, “Thousands of chemical starting points for antimalarial lead identification” (Nature, 2010).

Common to all, as to type: functional
The test system of assay [1] is Plasmodium falciparum. Description: GSK_TCMDC: Inhibition of Plasmodium falciparum 3D7 in whole red blood cells, using parasite LDH activity as an index of growth. Test compounds present at 2uM.
For assay [2], the system named is Plasmodium falciparum. Put plainly: GSK_TCMDC: Inhibition of Plasmodium falciparum Dd2 in whole red blood cells, using parasite LDH activity as an index of growth. Test compounds present at 2uM.
Another assay relates to HepG2. Put plainly: GSK_TCMDC: Percent inhibition of human HepG2 cell line. Test compounds present at 10uM.

Consider `CCN(CCCNc1nc(=S)[nH]c2cc(OC)c(OC)cc12)c1ccccc1`, for which the Inhibition (in general, the share of the control response that was lost under treatment) with Plasmodium falciparum [1] was determined as 100%; in the assay with Plasmodium falciparum [2], 23%; with HepG2 it was 14%.

For `CCc1ccccc1N=C1c2c(cccc2[N+](=O)[O-])C(=O)C1C(C)=O` (configuration not stated), the Inhibition is recorded as 99% in the assay on Plasmodium falciparum [1], 96% in the assay with Plasmodium falciparum [2] and 0% in the assay with HepG2.

For `COc1cc2nc(N3CCC(CNC(=O)c4cccc5cc[nH]c45)CC3)nc(N)c2cc1OC`, the Inhibition came out at 98% in the assay on Plasmodium falciparum [1], 24% in the assay on Plasmodium falciparum [2] and 33% in the assay on HepG2.

Regarding `CCN(CC)CCN(Cc1ccc(-c2ccc(C(F)(F)F)cc2)cc1)C(=O)Cn1c(CCc2cccc(F)c2F)nc(=O)c2ccccc21.O=C(O)C(O)C(O)C(=O)O`, the Inhibition in the assay on Plasmodium falciparum [1] was found to be 97%; with Plasmodium falciparum [2] it was 60%; in the assay on HepG2 it was 49%.

For the molecule `CC(C)NCc1ccc(-c2ccc(NC(=O)c3cccc(Cl)c3)cc2)cc1.O=C(O)C(F)(F)F`, the Inhibition worked out at 100% with Plasmodium falciparum [1], 14% with Plasmodium falciparum [2] and 36% in the assay with HepG2.

For the molecule `O=C(O)C(F)(F)F.O=S(=O)(NCCN1CCCC1)c1cccc(-c2ccc(CNCc3ccc(F)cc3)cc2)c1`, the Inhibition in the assay on Plasmodium falciparum [1] is given as 100%; with Plasmodium falciparum [2] it was 41%; in the assay on HepG2, 38%.

Regarding `O=[N+]([O-])c1ccc2nc(Nc3cccc(C(F)(F)F)c3)c(Nc3cccc(C(F)(F)F)c3)nc2c1`, the Inhibition in the assay on Plasmodium falciparum [1] turned out to be 100%; in the assay with Plasmodium falciparum [2], 99%; in the assay with HepG2 it was 0%.

Turning to `COc1ccc(-c2cnn3ccc(Nc4cc(OC)c(OC)c(OC)c4)nc23)cc1OC`, the Inhibition in the assay on Plasmodium falciparum [1] stood at 98%; in the assay on Plasmodium falciparum [2], 100%; with HepG2, 57%.

For the molecule `COc1ccc(N2CCN(CCCCNCc3ccc(NC(=O)c4cc(Cl)cc(Cl)c4)cc3)CC2)c(OC)c1`, the Inhibition is listed as 100% in the assay with Plasmodium falciparum [1], 99% in the assay with Plasmodium falciparum [2] and 39% with HepG2.

Regarding `O=C(NCc1ccc(Cl)c(Cl)c1)c1ccc(C2CCN(Cc3ccc4[nH]cnc4c3)CC2)cc1`, the Inhibition was found to be 100% in the assay with Plasmodium falciparum [1], 31% with Plasmodium falciparum [2] and 1% in the assay with HepG2.

Consider `CCN(CC)CCNc1ccnc2[nH]c3ccc(Cl)cc3c12`, for which the results for the Inhibition with Plasmodium falciparum [1], in the assay with Plasmodium falciparum [2] and in the assay with HepG2 were 100%, 92% and 3%, respectively.

As for `CC(C)(C)N1CCC(N(Cc2ccc(-c3ccc(C(F)(F)F)cc3)cc2)C(=O)Cn2c(CCc3cccc(F)c3F)cc(=O)c3ccccc32)CC1.O=C(O)C(O)C(O)C(=O)O`, the Inhibition in the assay on Plasmodium falciparum [1] is listed as 100%; in the assay on Plasmodium falciparum [2] it was 97%; in the assay on HepG2, 100%.

Regarding `CSc1ccc(CN2CCC(NC(=O)c3ccc(-c4cccc(C(F)(F)F)c4)s3)CC2)cc1.O=C(O)C(F)(F)F`, the Inhibition in the assay with Plasmodium falciparum [1] came out at 90%; with Plasmodium falciparum [2] it was 9%; in the assay with HepG2 it was 68%.

With `c1ccc2[nH]c(-c3ccc(-c4ccc(CN5CCC(N6CCCCC6)CC5)cc4)s3)nc2c1`, the Inhibition is 99% in the assay with Plasmodium falciparum [1], 100% in the assay on Plasmodium falciparum [2] and 26% in the assay with HepG2.

On to `O=C(Nc1ccc(-c2csc(-c3nc4ccccc4[nH]3)c2)cc1)Nc1ccsc1`, for which the values for the Inhibition in the assay on Plasmodium falciparum [1], with Plasmodium falciparum [2] and with HepG2 were 100%, 17% and 50%, respectively.

Regarding `CCN(CC)CCN(Cc1ccc(-c2ccc(C(F)(F)F)s2)cc1)C(=O)Cn1c(CCc2cccc(F)c2F)nc(=O)c2ccccc21.O=C(O)C(O)C(O)C(=O)O`, the Inhibition with Plasmodium falciparum [1] worked out at 94%; in the assay on Plasmodium falciparum [2], 31%; with HepG2, 43%.

Consider `CC(C)CCN1CCCN(Cc2ccc(C(=O)Nc3ccc(F)c(F)c3)cc2)CC1.O=C(O)C(F)(F)F`, for which the Inhibition was 88% in the assay on Plasmodium falciparum [1], 27% in the assay with Plasmodium falciparum [2] and 36% with HepG2.

In the case of `Cc1cc(NCCC(=O)NCc2cccc(F)c2)nc(Nc2ccccc2)n1.O=C(O)C(F)(F)F`, the Inhibition was 94% with Plasmodium falciparum [1], 15% with Plasmodium falciparum [2] and 0% in the assay on HepG2.

For `CC(=O)Nc1ccc(C(=O)NC2CCN(c3ccnc4cc(Cl)ccc34)CC2)cc1.O=C(O)C(F)(F)F`, the Inhibition is 100% in the assay on Plasmodium falciparum [1], 99% with Plasmodium falciparum [2] and 5% with HepG2.

As to `COc1cc(-c2ccccc2)ccc1C(=O)Nc1ccc2c(c1)N(C)CCC2`, the Inhibition with Plasmodium falciparum [1] was found to be 85%; with Plasmodium falciparum [2] it was 75%; in the assay on HepG2, 15%.

`Cl.Nc1nc(N)c2c(Cl)c(N(Cc3ccccc3)Cc3ccccc3)ccc2n1`: the Inhibition in the assay on Plasmodium falciparum [1] was found to be 96%; with Plasmodium falciparum [2] it was 2%; in the assay with HepG2, 66%.

As to `COc1ccc(CNC2CCN(C)CC2)cc1-c1ccc(S(=O)(=O)NCc2cccnc2)s1.O=C(O)C(F)(F)F`, the Inhibition came to 100% with Plasmodium falciparum [1], 3% in the assay on Plasmodium falciparum [2] and 10% in the assay with HepG2.

Consider `Cc1ccc(C(c2nnnn2C2CCCC2)N(Cc2ccco2)Cc2ccccc2Cl)cc1` (configuration not stated), for which the Inhibition came out at 85% in the assay on Plasmodium falciparum [1], 78% in the assay with Plasmodium falciparum [2] and 8% with HepG2.

Regarding `Cc1cccc(C)c1CNc1ccnc2cc(Br)ccc12.Cl`, the Inhibition with Plasmodium falciparum [1] is 95%; in the assay on Plasmodium falciparum [2] it was 99%; with HepG2, 24%.
